From PubChem BioAssay (NCATS)
Inconclusive results are not listed. Calls of active or inactive are those of the source. Calls come from the whole dose curve; as a rule, active = well fitted curve in the direction sought with a large enough effect; inconclusive = small, poorly fitted or top-dose-only effect, or another doubt; inactive = no such curve, though single readings can be large; an effect the other way counts as inactive or inconclusive.

Experiments:
[1] = Quantitative High-Throughput drug screen in 47 multiple myeloma cell lines against the NCATS MIPE library collection: JJN3_DSMZ cell viability assay (AID 1918966; note: nearly all actives have a fitted effect of over 50% in size)
Procedure, shortened: (§1)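 Inhibition of cell viability is measured here. Each line was plated at 500 cells per well, treated with MIPE 4.0 drugs, kept 48 hours at 37C, then assayed for ATP content by CellTiter-Glo luminescence.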

[2] = Quantitative High-Throughput drug screen in 47 multiple myeloma cell lines against the NCATS MIPE library collection: H1112_PLB cell viability assay (AID 1918967; note: nearly all actives have a fitted effect of over 30% in size)
Procedure, shortened: as §1

[3] = Quantitative High-Throughput drug screen in 47 multiple myeloma cell lines against the NCATS MIPE library collection: Karpas25_ECACC cell viability assay (AID 1918968; note: nearly all actives have a fitted effect of over 35% in size)
Procedure, shortened: as §1

[4] = Quantitative High-Throughput drug screen in 47 multiple myeloma cell lines against the NCATS MIPE library collection: KMS12BM_JCRB cell viability assay (AID 1918971); note: nearly all actives have a fitted effect of over 35% in size
Procedure, shortened: (§2)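 qHTS of the MIPE 4.0 collection: 500 myeloma cells/well, 48 h drug exposure at 37C in 5% CO2, then CellTiter-Glo for 5 min at room temperature before luminescence reading.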

[5] = Quantitative High-Throughput drug screen in 47 multiple myeloma cell lines against the NCATS MIPE library collection: KMS26_JCRB cell viability assay (AID 1918975); note: nearly all actives have a fitted effect of over 45% in size
Procedure, shortened: as §2

[6] = Quantitative High-Throughput drug screen in 47 multiple myeloma cell lines against the NCATS MIPE library collection: MOLP8_DSMZ cell viability assay (AID 1918977); note: nearly all actives have a fitted effect of over 45% in size
Procedure, shortened: (§3)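 Inhibition of viability over 48 h was scored by ATP content (CellTiter-Glo) in 500-cell wells. Zero and full viability were defined by media-only and DMSO-only wells.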

[7] = Quantitative High-Throughput drug screen in 47 multiple myeloma cell lines against the NCATS MIPE library collection: NCIH929_DSMZ cell viability assay (AID 1918978); note: nearly all actives have a fitted effect of over 35% in size
Procedure, shortened: as §3

[8] = Quantitative High-Throughput drug screen in 47 multiple myeloma cell lines against the NCATS MIPE library collection: OCIMY1_PLB cell viability assay (AID 1918979); note: nearly all actives have a fitted effect of over 35% in size
Procedure, shortened: as §3

[9] = Quantitative High-Throughput drug screen in 47 multiple myeloma cell lines against the NCATS MIPE library collection: MM1S_ATCC cell viability assay (AID 1918980); note: nearly all actives have a fitted effect of over 45% in size
Procedure, shortened: as §3

[10] = Quantitative High-Throughput drug screen in 47 multiple myeloma cell lines against the NCATS MIPE library collection: MM1R_ATCC cell viability assay (AID 1918981); note: nearly all actives have a fitted effect of over 35% in size
Procedure, shortened: as §3

[11] = Quantitative High-Throughput drug screen in 47 multiple myeloma cell lines against the NCATS MIPE library collection: LP1_DSMZ cell viability assay (AID 1918982); note: nearly all actives have a fitted effect of over 35% in size
Procedure, shortened: as §3

[12] = Quantitative High-Throughput drug screen in 47 multiple myeloma cell lines against the NCATS MIPE library collection: KMS28PE_JCRB cell viability assay (AID 1918983); note: nearly all actives have a fitted effect of over 35% in size
Procedure, shortened: as §3

[13] = Quantitative High-Throughput drug screen in 47 multiple myeloma cell lines against the NCATS MIPE library collection: KMS34_JCRB cell viability assay (AID 1918985); note: nearly all actives have a fitted effect of over 40% in size
Procedure, shortened: as §3

[14] = Quantitative High-Throughput drug screen in 47 multiple myeloma cell lines against the NCATS MIPE library collection: KMS27_JCRB cell viability assay (AID 1918970); conditions: KMS27 myeloma cells, CellTiter-Glo ATP viability, 48 h; viability (% of DMSO): at 45.8 µM (top of the series); note: nearly all actives have a fitted effect of over 30% in size
Procedure, shortened: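 CellTiter-Glo luminescence after 48 h drug exposure at 37 °C; 500 cells/well, 1536-well format, pin-tool compound addition; DMSO = 100%, media-only = 0% viability.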

[15] = Quantitative High-Throughput drug screen in 47 multiple myeloma cell lines against the NCATS MIPE library collection: KMS20_JCRB cell viability assay (AID 1918973); note: nearly all actives have a fitted effect of over 45% in size
Procedure, shortened: as §1

[16] = Quantitative High-Throughput drug screen in 47 multiple myeloma cell lines against the NCATS MIPE library collection: KMS21BM_JCRB cell viability assay (AID 1918974); conditions: ATP luminescence, 48 h; viability: at 45.8 µM (top of the series)
Procedure, shortened: as §1

[17] = Quantitative High-Throughput drug screen in 47 multiple myeloma cell lines against the NCATS MIPE library collection: MMM1_PLB cell viability assay (AID 1918976); note: nearly all actives have a fitted effect of over 35% in size
Procedure, shortened: as §3

[18] = Quantitative High-Throughput drug screen in 47 multiple myeloma cell lines against the NCATS MIPE library collection: L363_DSMZ cell viability assay (AID 1918984); conditions: L363 myeloma viability, CellTiter-Glo ATP luminescence, 48 h; viability (% of control): at 45.8 µM (top of the series); note: nearly all actives have a fitted effect of over 40% in size
Procedure, shortened: as §3

[19] = Quantitative High-Throughput drug screen in 47 multiple myeloma cell lines against the NCATS MIPE library collection: KMS12PE_JCRB cell viability assay (AID 1918972); note: nearly all actives have a fitted effect of over 30% in size
Procedure, shortened: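 Steps: seed 500 cells per well; pin-transfer MIPE 4.0 library; incubate 48 h at 37C, 5% CO2, humidified; add CellTiter-Glo, 5 min room temperature; read luminescence.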
Potency is the fitted concentration of half-maximal effect.

Row | Compound | Potency [1] | Potency [2] | Potency [3] | Potency [4] | Potency [5] | Potency [6] | Potency [7] | Potency [8] | Potency [9] | Potency [10] | Potency [11] | Potency [12] | Potency [13] | Potency [14] | Potency [15] | Potency [16] | Potency [17] | Potency [18] | Potency [19]
1 | CO[C@H]1/C=C\O[C@@]2(C)Oc3c(C)c(O)c4c(O)c(c(C=NN5CCN(C6CCCC6)CC5)c(O)c4c3C2=O)NC(=O)C(C)=CC=C[C@H](C)[C@H](O)[C@@H](C)[C@@H](O)[C@@H](C)[C@H](OC(C)=O)[C@H]1C | 6.62 µM (active) | 1.18 µM (active) | 0.0235 µM (active) | 6.62 µM (active) | 20.9 µM (active) | 8.33 µM (active) | 0.105 µM (active) | 9.35 µM (active) | 0.296 µM (active) | 0.187 µM (active) | 1.87 µM (active) | 0.418 µM (active) | 2.96 µM (active) |  |  |  |  |  | 
2 | O=c1[nH]nc(OCCCc2ccc(Cl)cc2)c(NCc2cccnc2)c1Br | 20.9 µM (active) | 10.5 µM (active) | 6.62 µM (active) | 18.7 µM (active) | 14.8 µM (active) |  | 7.43 µM (active) | 18.7 µM (active) | 8.33 µM (active) | 16.6 µM (active) | 14.8 µM (active) |  | 20.9 µM (active) | 7.43 µM (active) | 1.05 µM (active) | 4.69 µM (active) | 16.6 µM (active) | 3.72 µM (active) | 
3 | c1ccc(-c2oc3ncnc(NC[C@@H]4CCCO4)c3c2-c2ccccc2)cc1 | 16.6 µM (active) | inactive |  | 23.5 µM (active) | 18.7 µM (active) |  |  | inactive | 18.7 µM (active) |  |  | 26.4 µM (active) |  | 4.69 µM (active) |  |  | 20.9 µM (active) |  | 4.69 µM (active)
4 | CCOC(=O)N1c2ccc(C(F)(F)F)cc2[C@@H](N(Cc2cc(C(F)(F)F)cc(C(F)(F)F)c2)C(=O)OC)C[C@H]1CC | 5.9 µM (active) | inactive |  | 13.2 µM (active) | 3.32 µM (active) |  | 8.33 µM (active) |  |  | 2.96 µM (active) |  | 4.69 µM (active) | 5.26 µM (active) | inactive | inactive |  |  | inactive | inactive
5 | C=C[C@@H]1CN2CCC1C[C@@H]2C(O)c1ccnc2ccc(OC)cc12 (stereo not given in full) | 16.6 µM (active) | inactive | 1.66 µM (active) |  |  |  | inactive | inactive |  | 18.7 µM (active) | inactive | 16.6 µM (active) |  | inactive |  |  | 11.8 µM (active) | inactive | inactive
6 | CN1N=C(N)c2cn([C@@H]3O[C@H](COP(=O)(O)O)[C@@H](O)[C@@H]3O)c3ncnc1c23 | 2.96 µM (active) | 0.526 µM (active) | 0.372 µM (active) | 6.62 µM (active) | 0.0132 µM (active) |  |  |  | 1.18 µM (active) | 5.9 µM (active) |  | 0.833 µM (active) | 0.833 µM (active) | 0.0662 µM (active) | 1.32 µM (active) |  | 0.469 µM (active) |  | 
7 | Cc1c(C(=O)Nc2ccc(N3C[C@@H](C)O[C@@H](C)C3)nc2)cccc1-c1ccc(OC(F)(F)F)cc1 | 14.8 µM (active) | 7.43 µM (active) | 4.18 µM (active) | 18.7 µM (active) |  | 13.2 µM (active) |  |  | 14.8 µM (active) |  | 9.35 µM (active) | 13.2 µM (active) |  |  |  |  |  |  | 
8 | O=C(O)CCC=CCC[C@@H]1[C@H](N2CCCCC2)[C@@H](O)C[C@@H]1OCc1ccc(-c2ccccc2)cc1 | inactive | inactive |  | inactive | inactive | inactive | inactive |  | inactive | inactive | inactive | inactive | inactive | inactive |  |  | inactive | inactive | inactive
9 | CC1(C)C(N(O)C(=O)Nc2ccc(Cl)cc2)N(c2ccc(Cl)cc2)C(=O)N1CC(=O)NN=CC=Cc1ccc([N+](=O)[O-])o1 (stereo not given) | 4.18 µM (active) | 9.35 µM (active) | 8.33 µM (active) | 8.33 µM (active) | 8.33 µM (active) | 3.72 µM (active) | 7.43 µM (active) |  | 9.35 µM (active) |  | 16.6 µM (active) | 8.33 µM (active) | 7.43 µM (active) |  |  |  | 14.8 µM (active) |  | inactive
10 | CCOC(=O)[C@H](CCc1ccccc1)N[C@@H](C)C(=O)N1CCCC1C(=O)O (stereo not given in full) | inactive | inactive | inactive | inactive | inactive | inactive | inactive | inactive | 10.5 µM (active) |  | inactive | inactive |  |  | inactive |  |  |  | inactive
11 | CCN(CC)CCCCNc1nc2cc(Cl)c(Cl)cc2nc1-c1ccc(-c2cccs2)s1 | 23.5 µM (active) | 7.43 µM (active) | 8.33 µM (active) | 16.6 µM (active) | 13.2 µM (active) | 8.33 µM (active) | 7.43 µM (active) | 14.8 µM (active) | 11.8 µM (active) |  | 8.33 µM (active) | 18.7 µM (active) | 16.6 µM (active) | 8.33 µM (active) | 4.69 µM (active) |  |  | 5.9 µM (active) | 6.62 µM (active)
